Assay [1] in a line: BSK_SAg_PBMCCytotoxicity: PBMC Cytotoxicity Assessment in the BioMAP Diversity Plus: SAg Assay (AID 2283093).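 For AC50: PBMC superantigen activated with SEB plus TSST-1 one hour after compound addition.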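 Note: PBMC viability measured as Alamar Blue reduction fluorescence at 546/580 nm; fitted both ways against DMSO so a hit may be loss or gain of signal.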 The note with it: primary human HUVEC with PBMC. A digest of the protocol: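 Human umbilical vein endothelial cells co-cultured with PBMC; PBMC (75,000/well) pre-treated with compound 1 h, then activated with SEB and TSST-1 (20 ng/mL final each) for 90 h. Alamar Blue added 6 h, fluorescence 546/580 nm; bidirectional fit versus DMSO.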

Read-out in assay [2]: Interleukin-8 (IL8), CXCL8 (gene 3576)
Kind of assay: BSK_SAg_IL8: BioMAP Diversity Plus: SAg Assay for Interleukin-8 (IL8) Biomarker Activity (AID 2283094). The note with it: primary human HUVEC with PBMC; actives raise or lower the signal. A digest of the protocol: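 ELISA read-out of IL-8 in a primary human vascular co-culture (umbilical vein endothelium plus PBMC), taken 24 h after compound addition. Values derive from bidirectional fits against DMSO negative controls.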

Assay [3] can be described thus: BSK_SAg_Proliferation: Cell Proliferation Assessment in the BioMAP Diversity Plus: SAg Assay (AID 2283095).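 Note: relative cell number as total protein by SRB absorbance in sub-confluent culture.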 The note with it: primary human HUVEC with PBMC. A digest of the protocol:
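Cells (endothelium plus PBMC, human primary) were dosed with chemical, cultured 96 h, fixed in 10% TCA and stained with 0.1% SRB. Absorbance at 560 nm gave relative protein, fitted bidirectionally relative to DMSO.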

The nature of assay [4]: BSK_SAg_SRB: Viability Assessment in the BioMAP Diversity Plus: SAg Assay (AID 2283096).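 Note: cells read one day after compound addition; hits may be either gain or loss of signal compared with DMSO.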 The settings on record: primary human HUVEC with PBMC. The method, boiled down: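 Endothelial/PBMC primary human co-culture; compound 24 h; fix 10% TCA, stain 0.1% SRB, A560; protein content as cytotoxicity proxy; bidirectional curve fit, DMSO = baseline.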
Assay [5] deals with human CYP2A6, CYP2A6 (gene 1548) (UniProt P11509). As to the kind of experiment: NVS_ADME_hCYP2A6: NovaScreen (NVS) CYP450-related Enzyme Activity (ADME) Assay for human CYP2A6 (AID 2283099; active = hit-call score of the fitted dose curve at least 0.9, where 1 is the maximum). A digest of the protocol:
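Compounds screened at 10 uM (duplicate) and, if active, titrated to a 20 uM top concentration against insect-cell-expressed CYP2A6. Loss of fluorescent product signal after 0.5 h, relative to acetonitrile baseline, indicates inhibition.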

Assay [6] deals with Cytochrome P450 2C19 (Homo sapiens) (UniProt P33261). Kind of assay: NVS_ADME_hCYP2C19: NovaScreen (NVS) CYP450-related Enzyme Activity (ADME) Assay for human CYP2C19 (AID 2283113; active = hit-call score of the fitted dose curve at least 0.9, where 1 is the maximum;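 for AC50: potency for inhibition seen as loss of fluorescent signal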). The method, boiled down:
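Compounds first screened in duplicate at 10 uM, then confirmed in concentration series. Insect-cell-expressed human CYP2C19 turned over a fluorogenic substrate, and fluorescence was read after 1 h. Inhibition taken as signal loss relative to acetonitrile.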

The target of assay [7] is human CYP1A1, CYP1A1 (gene 1543) (UniProt P04798). Kind of assay: NVS_ADME_hCYP1A1: NovaScreen (NVS) CYP450-related Enzyme Activity (ADME) Assay for human CYP1A1 (AID 2283100; active = hit-call score of the fitted dose curve at least 0.9, where 1 is the maximum). The method, boiled down:
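Chemicals were first tested in duplicate at 10 uM, and those passing a 30% inhibition threshold were rerun as concentration series topping at 20 uM. Fluorescence read-out of recombinant enzyme turnover after 1 h, relative to acetonitrile.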

Assay [8] deals with human CYP2B6, CYP2B6 (gene 1555) (UniProt P20813). Kind of assay: NVS_ADME_hCYP2B6: NovaScreen (NVS) CYP450-related Enzyme Activity (ADME) Assay for human CYP2B6 (AID 2283101; active = hit-call score of the fitted dose curve at least 0.9, where 1 is the maximum). A digest of the protocol:
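Fluorescence-based enzyme activity of recombinant human CYP2B6, measured 1 h post-dose against acetonitrile vehicle baseline. Screened at a single concentration of 10 uM in duplicate before concentration-response follow-up.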

In assay [9] the target is human CYP1A2, CYP1A2 (gene 1544) (UniProt P05177). Kind of assay: NVS_ADME_hCYP1A2: NovaScreen (NVS) CYP450-related Enzyme Activity (ADME) Assay for human CYP1A2 (AID 2283102; active = hit-call score of the fitted dose curve at least 0.9, where 1 is the maximum;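 note: potency for inhibition since loss of fluorescence marks reduced CYP1A2 activity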). The method, boiled down:
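Enzyme activity of insect-cell-expressed human CYP1A2 measured by fluorescence 0.5 h after compound addition, relative to acetonitrile. Compounds first tested in duplicate at 10 uM, actives followed up in concentration series.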

For assay [10], the target named is human CYP2D6, CYP2D6 (gene 1565) (UniProt P10635). As to the kind of experiment: NVS_ADME_hCYP2D6: NovaScreen (NVS) CYP450-related Enzyme Activity (ADME) Assay for human CYP2D6 (AID 2283107; active = hit-call score of the fitted dose curve at least 0.9, where 1 is the maximum). A digest of the protocol:
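Fluorescence readout of recombinant CYP2D6 (insect-cell derived) activity after 1 h incubation with test chemical. Acetonitrile served as baseline, loss-of-signal direction. Single-concentration duplicate screening at 10 uM preceded concentration-response retesting.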

Assay [11] has as its target human CYP2C9, CYP2C9 (gene 1559) (UniProt P11712). As to the kind of experiment: NVS_ADME_hCYP2C9: NovaScreen (NVS) CYP450-related Enzyme Activity (ADME) Assay for human CYP2C9 (AID 2283108; active = hit-call score of the fitted dose curve at least 0.9, where 1 is the maximum). The method, boiled down: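 Cell-free assay of recombinant human CYP2C9 produced in Sf9 cells, with enzyme activity read by fluorescence intensity 0.75 h after compound addition. Loss of signal versus an acetonitrile negative control indicates inhibition. Primary screen used 10 uM in duplicate; actives were retested in concentration series.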

Assay [12] concerns the target human Beta-secretase (BACE), BACE1 (gene 23621) (UniProt P56817). As to the kind of experiment: NVS_ENZ_hBACE: NovaScreen (NVS) Enzymatic Assay for human Beta-secretase (BACE) (AID 2283140; active = hit-call score of the fitted dose curve at least 0.9, where 1 is the maximum;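 note: hits are inhibitors that reduce fluorescent substrate signal versus DMSO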). The method, boiled down: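 Compounds were first tested in duplicate at 25 uM, then actives in concentration series, against recombinant BACE1 from SF9 cells. Enzyme activity was measured by fluorescence intensity 1 hour after dosing, with DMSO as negative control.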

For assay [13], the target named is human CYP19A1, CYP19A1 (gene 1588) (UniProt P11511). As to the kind of experiment: NVS_ADME_hCYP19A1: NovaScreen (NVS) CYP450-related Enzyme Activity (ADME) Assay for human CYP19A1 (AID 2283098; active = hit-call score of the fitted dose curve at least 0.9, where 1 is the maximum;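 note: potency for inhibitors seen as loss of fluorescent enzyme signal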). A digest of the protocol:
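Cell-free enzyme assay with recombinant protein and a specific fluorogenic substrate, read by fluorescence intensity 0.5 h after dosing. Primary screen ran in duplicate at 10 uM; actives were retested in concentration series. Loss of signal versus acetonitrile baseline.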

Assay [14] has as its target Cytochrome P450 3A4 (Homo sapiens) (UniProt P08684). As to the kind of experiment: NVS_ADME_hCYP3A4: NovaScreen (NVS) CYP450-related Enzyme Activity (ADME) Assay for human CYP3A4 (AID 2283110; active = hit-call score of the fitted dose curve at least 0.9, where 1 is the maximum). The method, boiled down: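 Cell-free assay using insect-cell-expressed human CYP3A4 with a fluorogenic substrate; fluorescence intensity was read 0.33 hour after dosing. Loss of signal relative to acetonitrile vehicle indicated inhibition. Primary single-concentration screen at 10 uM, in duplicate, then concentration series.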

Assay [15] concerns the target human AKT serine/threonine Kinase 1 (AKT1), AKT1 (gene 207) (UniProt P31749). Kind of assay: NVS_ENZ_hAKT1: NovaScreen (NVS) Enzymatic Assay for human AKT serine/threonine Kinase 1 (AKT1) (AID 2283138; active = hit-call score of the fitted dose curve at least 0.9, where 1 is the maximum). A digest of the protocol: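 Recombinant AKT1, specific substrate, cell-free; 1 h; fluorescence intensity/electrophoretic mobility shift. Duplicate single-point 25 uM, then singleton CRC max 50 uM. DMSO = negative control/baseline; signal loss = inhibition.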

The target in assay [16] is human AKT serine/threonine Kinase 2 (AKT2), AKT2 (gene 208) (UniProt P31751). As to the kind of experiment: NVS_ENZ_hAKT2: NovaScreen (NVS) Enzymatic Assay for human AKT serine/threonine Kinase 2 (AKT2) (AID 2283141; active = hit-call score of the fitted dose curve at least 0.9, where 1 is the maximum). A digest of the protocol:
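Cell-free fluorescence/electrophoretic mobility shift readout of recombinant human AKT2 activity, 1 h after chemical dosing. Duplicate primary screen at 25 uM, then singleton concentration-response up to 50 uM; loss of signal versus DMSO baseline.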

Inconclusive results are not listed. Calls of active or inactive are those of the source. Rule for the calls, unless noted: active = hit-call score of the fitted dose curve at least 0.9, where 1 is the maximum; inactive = score below 0.9.

human CYP1A1, CYP1A1 (gene 1543), sequence (P04798 whole entry, looked up): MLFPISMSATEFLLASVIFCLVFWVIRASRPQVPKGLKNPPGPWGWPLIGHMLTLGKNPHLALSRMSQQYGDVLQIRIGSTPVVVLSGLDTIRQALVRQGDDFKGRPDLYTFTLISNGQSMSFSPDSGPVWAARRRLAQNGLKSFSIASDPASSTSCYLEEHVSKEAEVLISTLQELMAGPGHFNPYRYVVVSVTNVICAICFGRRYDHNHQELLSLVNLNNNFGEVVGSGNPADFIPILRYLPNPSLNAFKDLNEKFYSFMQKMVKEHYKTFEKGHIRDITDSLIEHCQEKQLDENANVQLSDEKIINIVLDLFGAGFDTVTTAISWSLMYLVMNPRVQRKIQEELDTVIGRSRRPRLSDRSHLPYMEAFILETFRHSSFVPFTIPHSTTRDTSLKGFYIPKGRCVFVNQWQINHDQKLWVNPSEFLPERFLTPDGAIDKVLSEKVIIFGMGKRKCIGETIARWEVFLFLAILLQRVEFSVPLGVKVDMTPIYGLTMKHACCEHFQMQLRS
human CYP2B6, CYP2B6 (gene 1555), sequence (P20813 whole entry, looked up): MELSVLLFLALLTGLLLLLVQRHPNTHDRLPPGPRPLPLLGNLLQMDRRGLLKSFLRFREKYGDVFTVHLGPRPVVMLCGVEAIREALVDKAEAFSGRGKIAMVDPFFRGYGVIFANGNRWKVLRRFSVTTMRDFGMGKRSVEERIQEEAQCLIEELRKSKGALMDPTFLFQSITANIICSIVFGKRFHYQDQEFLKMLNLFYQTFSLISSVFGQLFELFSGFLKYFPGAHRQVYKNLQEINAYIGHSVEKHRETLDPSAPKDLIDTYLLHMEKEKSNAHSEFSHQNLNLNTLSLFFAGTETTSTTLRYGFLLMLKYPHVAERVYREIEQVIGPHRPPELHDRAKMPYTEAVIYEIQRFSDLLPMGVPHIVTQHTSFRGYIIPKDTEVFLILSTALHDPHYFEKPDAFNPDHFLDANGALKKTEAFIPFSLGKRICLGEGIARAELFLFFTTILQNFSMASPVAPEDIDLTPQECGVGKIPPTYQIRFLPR
human CYP2C9, CYP2C9 (gene 1559), sequence (P11712 whole entry, looked up): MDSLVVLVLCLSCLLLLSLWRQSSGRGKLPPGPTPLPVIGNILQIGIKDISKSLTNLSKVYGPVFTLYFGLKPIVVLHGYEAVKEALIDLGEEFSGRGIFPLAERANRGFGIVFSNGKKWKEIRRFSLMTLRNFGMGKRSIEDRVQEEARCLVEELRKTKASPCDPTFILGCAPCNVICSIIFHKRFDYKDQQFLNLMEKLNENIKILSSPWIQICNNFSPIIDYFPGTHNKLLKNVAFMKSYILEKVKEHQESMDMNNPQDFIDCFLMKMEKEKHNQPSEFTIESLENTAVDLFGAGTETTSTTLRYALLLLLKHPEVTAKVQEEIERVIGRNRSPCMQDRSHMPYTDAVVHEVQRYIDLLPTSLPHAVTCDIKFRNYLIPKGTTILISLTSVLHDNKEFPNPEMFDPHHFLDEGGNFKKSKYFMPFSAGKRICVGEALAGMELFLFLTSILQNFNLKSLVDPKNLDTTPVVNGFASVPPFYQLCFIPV
Cytochrome P450 3A4 (Homo sapiens), sequence (P08684 whole entry, looked up): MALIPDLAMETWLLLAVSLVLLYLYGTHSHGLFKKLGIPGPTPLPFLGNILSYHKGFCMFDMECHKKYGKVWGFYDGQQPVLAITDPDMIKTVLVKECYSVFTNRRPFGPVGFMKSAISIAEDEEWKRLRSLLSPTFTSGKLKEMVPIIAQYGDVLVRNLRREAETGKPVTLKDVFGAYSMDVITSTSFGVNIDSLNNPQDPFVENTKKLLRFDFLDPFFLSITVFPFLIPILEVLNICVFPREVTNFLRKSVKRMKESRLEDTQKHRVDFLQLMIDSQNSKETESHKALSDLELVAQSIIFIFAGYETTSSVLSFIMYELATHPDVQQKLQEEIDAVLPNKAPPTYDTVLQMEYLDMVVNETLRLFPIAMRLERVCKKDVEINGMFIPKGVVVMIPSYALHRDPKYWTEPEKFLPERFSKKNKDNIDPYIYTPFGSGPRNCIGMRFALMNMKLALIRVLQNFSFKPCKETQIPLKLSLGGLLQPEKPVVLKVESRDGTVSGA
human Beta-secretase (BACE), BACE1 (gene 23621), sequence (P56817 whole entry, looked up): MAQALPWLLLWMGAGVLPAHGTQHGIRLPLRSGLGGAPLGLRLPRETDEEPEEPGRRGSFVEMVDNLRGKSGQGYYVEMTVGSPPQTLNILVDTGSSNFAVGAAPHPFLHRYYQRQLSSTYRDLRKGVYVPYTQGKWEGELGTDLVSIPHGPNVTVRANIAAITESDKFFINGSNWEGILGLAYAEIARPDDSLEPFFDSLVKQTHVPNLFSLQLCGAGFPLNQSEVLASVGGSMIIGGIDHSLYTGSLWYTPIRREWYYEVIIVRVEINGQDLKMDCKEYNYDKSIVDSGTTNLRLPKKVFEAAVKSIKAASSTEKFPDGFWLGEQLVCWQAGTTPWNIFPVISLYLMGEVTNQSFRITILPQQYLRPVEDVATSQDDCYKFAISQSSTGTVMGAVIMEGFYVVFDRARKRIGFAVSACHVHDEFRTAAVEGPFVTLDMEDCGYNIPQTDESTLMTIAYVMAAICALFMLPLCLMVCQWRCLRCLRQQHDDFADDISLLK
human CYP2D6, CYP2D6 (gene 1565), sequence (P10635 whole entry, looked up): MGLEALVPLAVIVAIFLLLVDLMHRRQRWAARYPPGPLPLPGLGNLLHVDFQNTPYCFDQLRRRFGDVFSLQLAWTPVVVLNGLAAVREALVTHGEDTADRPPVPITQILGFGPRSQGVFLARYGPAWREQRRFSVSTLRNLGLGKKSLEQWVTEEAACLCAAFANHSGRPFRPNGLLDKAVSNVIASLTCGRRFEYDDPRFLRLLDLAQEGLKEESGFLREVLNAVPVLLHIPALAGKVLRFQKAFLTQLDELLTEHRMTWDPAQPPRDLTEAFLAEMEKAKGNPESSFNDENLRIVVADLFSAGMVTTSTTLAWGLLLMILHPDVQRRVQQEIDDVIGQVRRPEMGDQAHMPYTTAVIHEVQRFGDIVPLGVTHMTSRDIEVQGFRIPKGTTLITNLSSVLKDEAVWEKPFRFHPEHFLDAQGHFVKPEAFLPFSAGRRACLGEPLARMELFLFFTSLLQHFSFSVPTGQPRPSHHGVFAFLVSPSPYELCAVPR
human AKT serine/threonine Kinase 2 (AKT2), AKT2 (gene 208), sequence (P31751 whole entry, looked up): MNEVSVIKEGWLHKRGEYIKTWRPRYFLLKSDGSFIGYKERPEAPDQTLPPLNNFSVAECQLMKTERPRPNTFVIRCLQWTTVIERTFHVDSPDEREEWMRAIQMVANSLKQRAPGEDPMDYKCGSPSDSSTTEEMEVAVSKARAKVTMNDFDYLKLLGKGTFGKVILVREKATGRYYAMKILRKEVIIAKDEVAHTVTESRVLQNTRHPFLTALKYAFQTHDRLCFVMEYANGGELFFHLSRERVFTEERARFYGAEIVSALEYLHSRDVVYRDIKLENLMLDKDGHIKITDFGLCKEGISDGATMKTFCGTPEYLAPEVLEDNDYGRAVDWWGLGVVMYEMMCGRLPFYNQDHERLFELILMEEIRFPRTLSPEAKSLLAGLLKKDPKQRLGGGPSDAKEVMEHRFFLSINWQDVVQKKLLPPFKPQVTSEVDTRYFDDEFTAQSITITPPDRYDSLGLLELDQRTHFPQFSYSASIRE
human CYP2A6, CYP2A6 (gene 1548), sequence (P11509 whole entry, looked up): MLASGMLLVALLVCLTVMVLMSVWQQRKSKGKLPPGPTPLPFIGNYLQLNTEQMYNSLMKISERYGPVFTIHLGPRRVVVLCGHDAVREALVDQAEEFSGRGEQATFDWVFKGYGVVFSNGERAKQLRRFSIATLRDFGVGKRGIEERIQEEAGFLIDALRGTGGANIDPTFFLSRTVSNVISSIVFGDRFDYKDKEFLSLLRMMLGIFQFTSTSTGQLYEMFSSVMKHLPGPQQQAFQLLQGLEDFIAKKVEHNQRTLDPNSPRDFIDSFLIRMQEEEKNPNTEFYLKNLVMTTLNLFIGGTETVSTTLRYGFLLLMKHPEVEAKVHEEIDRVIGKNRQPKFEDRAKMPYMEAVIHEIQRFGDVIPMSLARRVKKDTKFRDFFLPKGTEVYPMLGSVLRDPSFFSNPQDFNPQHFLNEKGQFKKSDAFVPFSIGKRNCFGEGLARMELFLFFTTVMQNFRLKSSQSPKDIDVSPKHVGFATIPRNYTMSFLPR
human CYP1A2, CYP1A2 (gene 1544), sequence (P05177 whole entry, looked up): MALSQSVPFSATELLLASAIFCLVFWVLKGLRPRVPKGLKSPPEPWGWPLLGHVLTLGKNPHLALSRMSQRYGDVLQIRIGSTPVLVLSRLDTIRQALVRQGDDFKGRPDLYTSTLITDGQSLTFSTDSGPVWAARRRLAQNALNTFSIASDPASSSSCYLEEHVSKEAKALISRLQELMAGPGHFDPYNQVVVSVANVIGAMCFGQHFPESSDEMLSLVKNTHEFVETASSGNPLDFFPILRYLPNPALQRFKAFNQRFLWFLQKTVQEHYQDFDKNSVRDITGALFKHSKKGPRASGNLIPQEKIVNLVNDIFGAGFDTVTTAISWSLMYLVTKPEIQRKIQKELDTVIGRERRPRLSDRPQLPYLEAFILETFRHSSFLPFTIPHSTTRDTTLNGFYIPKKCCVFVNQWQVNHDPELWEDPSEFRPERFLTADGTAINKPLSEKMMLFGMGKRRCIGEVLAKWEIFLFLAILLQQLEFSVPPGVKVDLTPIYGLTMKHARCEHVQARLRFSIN
human CYP19A1, CYP19A1 (gene 1588), sequence (P11511 whole entry, looked up): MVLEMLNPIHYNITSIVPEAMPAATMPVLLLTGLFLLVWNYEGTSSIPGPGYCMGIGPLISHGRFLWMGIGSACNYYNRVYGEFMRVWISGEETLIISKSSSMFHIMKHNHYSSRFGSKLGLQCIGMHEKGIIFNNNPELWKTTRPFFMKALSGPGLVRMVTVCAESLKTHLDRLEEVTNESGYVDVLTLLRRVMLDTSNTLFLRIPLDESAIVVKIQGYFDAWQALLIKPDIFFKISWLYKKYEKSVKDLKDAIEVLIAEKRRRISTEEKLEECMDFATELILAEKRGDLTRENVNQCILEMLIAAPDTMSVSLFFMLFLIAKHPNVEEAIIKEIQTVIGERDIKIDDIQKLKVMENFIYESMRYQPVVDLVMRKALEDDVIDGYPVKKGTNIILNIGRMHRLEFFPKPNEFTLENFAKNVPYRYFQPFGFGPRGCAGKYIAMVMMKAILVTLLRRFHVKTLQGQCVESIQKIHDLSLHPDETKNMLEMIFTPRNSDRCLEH

Take `CC(C)=CCCC(C)=CC=O`: the result in [1], in assay [2], in assay [3], in [4], in [5] and in [6] was inactive.

For `O=C(O)CC(O)C(=O)O` (stereo not given), the result in [1], in assay [2], in assay [3] and in assay [4] was inactive. In addition, in assay [6], the AC50 is 12.9 µM (active).

On to `Cc1[nH]cnc1C[C@H]1CCc2c(C)c3ccccc3n2C1=O`, for which the AC50 was 30.7 µM (active) in assay [1]; 24.7 µM (active) in assay [2]; 31 µM (active) in assay [3]; 26.8 µM (active) in [4]; 3.83 µM (active) in assay [7]; 4.01 µM (active) in assay [8]. The AC50 in [9] was 1.78 µM (active); in assay [10], 3.98 µM (active); in assay [11], 1.77 µM (active); in [6], 0.636 µM (active).

`O=C1CCC(N2C(=O)c3ccccc3C2=O)C(=O)N1` (stereo not given): the outcome in assay [1], in assay [2], in assay [3], in [4] and in assay [12] was inactive.

For `CC(C)=CCCC(C)CCO` (stereo not given), the result in [1], in [2], in assay [3], in [4], in [7] and in [6] was inactive.

As for `CCOC(=O)c1ccc(C2CCC(NC[C@H](O)COc3ccc(O)c(NS(C)(=O)=O)c3)CC2)cc1` (stereo not given in full), the AC50 in assay [1] was 20.6 µM (active); in assay [2] it was 28.8 µM (active); in assay [3] it was 14.4 µM (active); in assay [4], 26.3 µM (active); in [13] it was 0.513 µM (active); in [11], 2.14 µM (active). The AC50 in assay [6] is 1.74 µM (active). Besides, the call in assay [8] and in [14] was inactive.

Take `CC(C)CC(C)(O)C#CC(C)(O)CC(C)C` (stereo not given): the result in assay [1], in assay [2], in assay [3], in assay [4] and in [15] was inactive.

In the case of `CNCc1ccc(NC(=O)c2c[nH]c3c2C(=O)CCC3)cc1`, the result in assay [1], in assay [2], in [3], in assay [4] and in assay [12] was inactive.

On to `CC(=O)OCCC(C)C`, for which the outcome in [1], in [2], in assay [3], in [4], in assay [7] and in [8] was inactive. Besides, the outcome in assay [10] and in [14] was inactive. Also, in assay [11], the AC50 is 8.59 µM (active).

Turning to `CC[C@H](C)C(=O)O[C@H]1C[C@@H](C)C=C2C=C[C@H](C)[C@H](CC[C@@H]3C[C@@H](O)CC(=O)O3)[C@H]21`, the AC50 in [1] is 21.7 µM (active); in [2], 0.147 µM (active); in assay [3] it was 4.5 µM (active); in assay [4], 3.95 µM (active). In addition, in [16], the result was inactive.
